# According to the supplement of paper PMC11172423:
# Values without a mark were called inactive.
# Assays:
# [1] = tested on: Falciformispora senegalensis CBS197.79; experiment: growth relative to untreated control; higher = less inhibition, active = 20 or less
# Procedure, shortened: (§1)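 Viability readout used either MTS (2 h, 490 nm) or resazurin (600 nm). Before this, hyphal fragments of M. mycetomatis MM55 or F. senegalensis CBS197.79 in colourless RPMI 1640 with L-glutamine and MOPS (68–72% transmission at 660 nm) had been exposed in 96-well plates to compound at 100 or 25 µM for 7 days at 37 °C. Growth denotes metabolic activity relative to the untreated growth control, with a medium-plus-dye blank subtracted from both.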
# [2] = tested on: Madurella mycetomatis MM55; experiment: as above
# Procedure, shortened: as §1
SMILES,growth ([1]; 25 µM),growth ([1]; 100 µM),growth ([2]; 25 µM),growth ([2]; 100 µM)
Cc1ccc(Cl)cc1NC(=O)c1c(-c2ccccc2Cl)noc1C,79.7%,80.1%,32.8%,131%
CCN(CC)CCNC(=O)c1ccc(NC(=O)c2cc3c(C)nn(-c4ccc(Cl)cc4)c3s2)cc1,58.4%,61.2%,59.2%,108%
COc1cc2nccc(Oc3ccc(NC(=O)C4(C(=O)Nc5ccc(F)cc5)CC4)cc3)c2cc1OC,83.6%,98.4%,99.9%,79.9%
NC(=O)c1ncn([C@@H]2O[C@H](CO)[C@@H](O)[C@H]2O)n1,110%,102%,87.9%,87.6%
C=CC(=O)Nc1cc(Nc2nccc(-c3cn(C)c4ccccc34)n2)c(OC)cc1N(C)CCN(C)C,7.88% (active),12.6% (active),3.84% (active),2.43% (active)
Oc1ccccc1CCNC1CCc2ccc(F)cc21 (configuration not stated),107%,115%,32.8%,34%
NS(=O)(=O)OC[C@@H]1C[C@@H](n2ccc3c(N[C@H]4CCc5ccccc54)ncnc32)C[C@@H]1O,112%,101%,85%,99.5%
COc1ccc(-c2ccc3c(-c4ccc(F)cc4)cnc(N)c3c2)cn1,94.3%,75.2%,88.1%,38.6%
